Source: ChEMBL document CHEMBL3433997, “St. Jude Leishmania screening dataset” (2016)

The molecules below were run against Solute carrier family 2, facilitated glucose transporter member 1 (Homo sapiens) (UniProt P11166) (assay: ST_JUDE_LEISH: Cytotoxicity at 2uM final concentration against transgenic Leishmania Mexicana promastigotes LmGLUT1 that are glucose transport deficient and complemented with the human glucose transporter GLUT1. Activity is measured by DNA content using SYBR green in vitro).
Solute carrier family 2, facilitated glucose transporter member 1 (Homo sapiens), sequence (P11166 whole entry): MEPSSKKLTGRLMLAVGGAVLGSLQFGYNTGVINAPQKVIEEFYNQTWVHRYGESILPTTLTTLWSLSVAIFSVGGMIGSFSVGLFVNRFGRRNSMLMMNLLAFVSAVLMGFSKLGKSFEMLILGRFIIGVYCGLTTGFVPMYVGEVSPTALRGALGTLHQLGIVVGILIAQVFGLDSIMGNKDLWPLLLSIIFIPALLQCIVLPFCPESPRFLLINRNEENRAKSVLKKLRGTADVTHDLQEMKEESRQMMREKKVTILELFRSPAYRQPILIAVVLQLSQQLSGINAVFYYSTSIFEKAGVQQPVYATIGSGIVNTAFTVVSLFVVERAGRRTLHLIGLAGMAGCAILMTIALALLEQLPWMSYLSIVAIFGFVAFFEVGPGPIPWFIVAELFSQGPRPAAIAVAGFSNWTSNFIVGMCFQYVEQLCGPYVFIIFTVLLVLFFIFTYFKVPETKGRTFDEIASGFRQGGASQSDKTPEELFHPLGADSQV
Format: functional

SMILES	inhibition [%]
Cc1csc(-c2ncc(OC[C@@H](N)Cc3ccccc3)cc2-c2ccc3[nH]nc(C)c3c2)c1	2.54
O=C(Nc1ccc(Cl)cc1)c1ccc(CN2CCCN(Cc3ccc(F)cc3)CC2)cc1	5.91
N#Cc1ccc(CN2CCC(Oc3ccc(NC(=O)c4ccsc4)cc3Cl)C2)cc1 (stereo not given)	8.19
Cc1ccc2[nH]cc(/C=C/C(=O)NC3CCC(CCN4CCc5ccc(C#N)cc5CC4)CC3)c2c1 (stereo not given)	0.83
O=C(NC1CCCCN(Cc2ccc3c(c2)OCCO3)C1)c1cc(-c2ccccc2F)cs1 (stereo not given)	12.7
CN(C)CCNCc1ccc(-c2ccc(-c3nc4ccccc4[nH]3)s2)cc1	13.7
COc1cc2c(cc1C(F)(F)F)N(C(=O)Nc1cc(F)cc(-c3cncnc3)c1)CC2	11.6
CC(C)NCc1ccc(-c2ccc(NS(=O)(=O)c3cccc4cccnc34)cc2)cc1	16.1
Cn1c(=O)c2nc(-c3ccc(Cl)cc3)nnc2n(CCCC#N)c1=O	7.35
CC(C)COc1ccc(Cl)cc1Cc1nc(-c2nc3ccc(CN4CCCCC4)cc3[nH]2)co1	4.83
CS(=O)(=O)c1ccc(-n2nc(C(F)(F)F)cc2-c2ccc(C=NOCC(=O)O)o2)cc1	1.5
Cn1nccc1C(=O)NCCNCc1ccc(-c2cccc(-c3nc4cc(F)ccc4[nH]3)c2)cc1	-0.28
CC(=NNC(S)=NCCc1ccccn1)c1ccccn1	7.78
O=C(Nc1ccc(Cl)c(Cl)c1)N(Cc1ccccc1Br)C1CCNCC1	0.5
CCN(CC)CCCN(C(=O)c1cc2c(C)nn(-c3ccccc3)c2s1)c1nc(-c2ccc(OC)cc2)cs1	10.5
COc1ccc2nccc([C@@H](O)CN3CCC(NC(=O)C(c4cc5ccccc5o4)N4CCC(Cc5ccccc5)CC4)CC3)c2c1 (stereo not given in full)	5.02
Cn1cc(CN2CCCC(COC(c3ccc(F)cc3)c3ccc(F)cc3)C2)cn1 (stereo not given)	2.32
CS(=O)(=O)n1c(CN2CCN(c3ncc(C(F)(F)F)cc3Cl)CC2)nc2ccccc21	8.28
Cc1cc(OCCCN2CCCCC2)ccc1NC(=O)COc1ccc(Cl)cc1C(=O)c1cc(Cl)cc(C#N)c1	60.8
O=C(NC1CCCCN(Cc2ccccc2O)C1)c1ccc(-c2ccccc2)cc1 (stereo not given)	2.73

SMILES	inhibition [%]
FC(F)(F)c1ccc2[nH]c(-c3cccc(-c4ccc(CNCc5cnn(-c6ccccc6)n5)cc4)c3)nc2c1	-0.1
C=CCc1cccc(CN2CCC(c3cc(O)nc(-c4ccccn4)n3)CC2)c1O	8.38
NCc1cccc(-c2ccc3ccnc(N)c3c2)c1	0.01
CCN1CCN(C(=O)NC(C(=O)N(C)Cc2ccc(-c3ccc(C(F)(F)F)cc3)cc2)c2cccs2)C(=O)C1=O (stereo not given)	1.34
COc1ccc2nc(-c3ccccc3)cc(N/N=C/c3ccc([N+](=O)[O-])cc3)c2c1	6.36
Cc1ccc2c(N/N=C/c3cccc([N+](=O)[O-])c3)cc(C)nc2c1	8.19
CCCCc1ccc(-c2nc(NC(=O)Nc3[nH]c(-c4ccccc4)nc3C(=O)OCC)c(C(=O)OCC)[nH]2)cc1	3.65
C=CCOC(=O)N1CCC(CNCc2cccc(-c3ccc(-c4nc5cccc(C)c5[nH]4)cc3)c2)C1 (stereo not given)	6.3
O=c1cc(NCCCCNCc2cccc(C(F)(F)F)c2)[nH]c2ccccc12	9.62
Cc1cccc2nc(-c3cccc(-c4cccc(NC(=O)C5CC(=O)Nc6ccccc65)c4)c3)[nH]c12 (stereo not given)	4.88
Cc1ccc(CNC(=O)[C@H](CC(C)C)Nc2cc(C)nc(NCC3CCCCC3)n2)cc1	11.2
C=CCc1cc(C2CCN(CCCCNC(=O)c3ccc(-c4ccc(C#N)cc4)cc3)CC2)c(OCC(N)=O)c2c1CCCC2	0.81
Cc1c(CC(=O)NCCC2CCN(CCCCCNC(=O)/C=C/c3ccc(Cl)c(Cl)c3)CC2)sc2ccc(Cl)cc12	4.42
COc1ccc(-c2cc(-c3nc4cc(CN)ccc4[nH]3)c(=O)n(C)c2)cc1OC	0.63
N#Cc1cccc(-c2nc(NCc3cccc(C(F)(F)F)c3)nn2-c2cccc(C(F)(F)F)c2)c1	1.68
COc1ccc(COc2cc(NCCCN)nc3ccccc23)cc1	4.66
CCCCCCCCc1c(C)[nH]c(C)c(Cl)c1=O	0.5
COc1ccc(-n2ccnc2)cc1CNC1CCN(CC2Cn3c(=O)ccc4ccc(F)c2c43)CC1 (stereo not given)	4.7
Clc1ccc(CNc2nc(NCCc3c[nH]cn3)nc(Nc3ccc4c(c3)OCO4)n2)cc1	2.28
O=C(/C=C/c1ccc(Br)cc1)NCCCCCN1CCC(c2c[nH]c3ccccc23)CC1	25.2

These molecules were tested against Hexose transporter 1 (Plasmodium falciparum) (UniProt O97467) (assay: ST_JUDE_LEISH: Cytotoxicity at 2uM final concentration against transgenic Leishmania Mexicana promastigotes LmPfHT that are glucose transport deficient and complemented with the Plasmodium falciparum hexose transporter. Activity is measured by DNA content using SYBR green in vitro).
Format: functional

SMILES	inhibition [%]
Cc1csc(-c2ncc(OC[C@@H](N)Cc3ccccc3)cc2-c2ccc3[nH]nc(C)c3c2)c1	0.85
O=C(Nc1ccc(Cl)cc1)c1ccc(CN2CCCN(Cc3ccc(F)cc3)CC2)cc1	1.23
N#Cc1ccc(CN2CCC(Oc3ccc(NC(=O)c4ccsc4)cc3Cl)C2)cc1 (stereo not given)	11.8
Cc1ccc2[nH]cc(/C=C/C(=O)NC3CCC(CCN4CCc5ccc(C#N)cc5CC4)CC3)c2c1 (stereo not given)	4.1
O=C(NC1CCCCN(Cc2ccc3c(c2)OCCO3)C1)c1cc(-c2ccccc2F)cs1 (stereo not given)	16.4
CN(C)CCNCc1ccc(-c2ccc(-c3nc4ccccc4[nH]3)s2)cc1	14.5
COc1cc2c(cc1C(F)(F)F)N(C(=O)Nc1cc(F)cc(-c3cncnc3)c1)CC2	1.94
CC(C)NCc1ccc(-c2ccc(NS(=O)(=O)c3cccc4cccnc34)cc2)cc1	14.5
Cn1c(=O)c2nc(-c3ccc(Cl)cc3)nnc2n(CCCC#N)c1=O	7.41
CC(C)COc1ccc(Cl)cc1Cc1nc(-c2nc3ccc(CN4CCCCC4)cc3[nH]2)co1	3.69
CS(=O)(=O)c1ccc(-n2nc(C(F)(F)F)cc2-c2ccc(C=NOCC(=O)O)o2)cc1	2.45
Cn1nccc1C(=O)NCCNCc1ccc(-c2cccc(-c3nc4cc(F)ccc4[nH]3)c2)cc1	-4.29
CC(=NNC(S)=NCCc1ccccn1)c1ccccn1	4.39
O=C(Nc1ccc(Cl)c(Cl)c1)N(Cc1ccccc1Br)C1CCNCC1	3.45
CCN(CC)CCCN(C(=O)c1cc2c(C)nn(-c3ccccc3)c2s1)c1nc(-c2ccc(OC)cc2)cs1	9.13
COc1ccc2nccc([C@@H](O)CN3CCC(NC(=O)C(c4cc5ccccc5o4)N4CCC(Cc5ccccc5)CC4)CC3)c2c1 (stereo not given in full)	3.03
Cn1cc(CN2CCCC(COC(c3ccc(F)cc3)c3ccc(F)cc3)C2)cn1 (stereo not given)	1.9
CS(=O)(=O)n1c(CN2CCN(c3ncc(C(F)(F)F)cc3Cl)CC2)nc2ccccc21	7.91
Cc1cc(OCCCN2CCCCC2)ccc1NC(=O)COc1ccc(Cl)cc1C(=O)c1cc(Cl)cc(C#N)c1	19.1
O=C(NC1CCCCN(Cc2ccccc2O)C1)c1ccc(-c2ccccc2)cc1 (stereo not given)	2.62

SMILES	inhibition [%]
FC(F)(F)c1ccc2[nH]c(-c3cccc(-c4ccc(CNCc5cnn(-c6ccccc6)n5)cc4)c3)nc2c1	0.61
C=CCc1cccc(CN2CCC(c3cc(O)nc(-c4ccccn4)n3)CC2)c1O	10.4
NCc1cccc(-c2ccc3ccnc(N)c3c2)c1	0.05
CCN1CCN(C(=O)NC(C(=O)N(C)Cc2ccc(-c3ccc(C(F)(F)F)cc3)cc2)c2cccs2)C(=O)C1=O (stereo not given)	0.77
COc1ccc2nc(-c3ccccc3)cc(N/N=C/c3ccc([N+](=O)[O-])cc3)c2c1	6.3
Cc1ccc2c(N/N=C/c3cccc([N+](=O)[O-])c3)cc(C)nc2c1	4.7
CCCCc1ccc(-c2nc(NC(=O)Nc3[nH]c(-c4ccccc4)nc3C(=O)OCC)c(C(=O)OCC)[nH]2)cc1	0.82
C=CCOC(=O)N1CCC(CNCc2cccc(-c3ccc(-c4nc5cccc(C)c5[nH]4)cc3)c2)C1 (stereo not given)	8.62
O=c1cc(NCCCCNCc2cccc(C(F)(F)F)c2)[nH]c2ccccc12	7.88
Cc1cccc2nc(-c3cccc(-c4cccc(NC(=O)C5CC(=O)Nc6ccccc65)c4)c3)[nH]c12 (stereo not given)	-1.8
Cc1ccc(CNC(=O)[C@H](CC(C)C)Nc2cc(C)nc(NCC3CCCCC3)n2)cc1	9.15
C=CCc1cc(C2CCN(CCCCNC(=O)c3ccc(-c4ccc(C#N)cc4)cc3)CC2)c(OCC(N)=O)c2c1CCCC2	2.67
Cc1c(CC(=O)NCCC2CCN(CCCCCNC(=O)/C=C/c3ccc(Cl)c(Cl)c3)CC2)sc2ccc(Cl)cc12	5.42
COc1ccc(-c2cc(-c3nc4cc(CN)ccc4[nH]3)c(=O)n(C)c2)cc1OC	0.83
N#Cc1cccc(-c2nc(NCc3cccc(C(F)(F)F)c3)nn2-c2cccc(C(F)(F)F)c2)c1	-0.35
COc1ccc(COc2cc(NCCCN)nc3ccccc23)cc1	6.16
CCCCCCCCc1c(C)[nH]c(C)c(Cl)c1=O	0.28
COc1ccc(-n2ccnc2)cc1CNC1CCN(CC2Cn3c(=O)ccc4ccc(F)c2c43)CC1 (stereo not given)	4.54
Clc1ccc(CNc2nc(NCCc3c[nH]cn3)nc(Nc3ccc4c(c3)OCO4)n2)cc1	2.3
O=C(/C=C/c1ccc(Br)cc1)NCCCCCN1CCC(c2c[nH]c3ccccc23)CC1	17.3
